These results are taken from PubChem BioAssay (Tox21).

The nature of experiment [1]: qHTS assay to identify small molecule agonists of the peroxisome proliferator-activated receptor delta (PPARd) signaling pathway - cell viability counter screen (AID 743211; active = well fitted curve in the direction sought with a large enough effect in the repeat runs; an effect the other way counts as inactive or inconclusive; note: nearly all actives have a fitted effect of over 55% in size). The method in brief:
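PPARd-bla HEK293H cells (UAS-beta-lactamase reporter) were treated with compounds for 17 h at 37 C. Viability was then read in the same wells by CellTiter-Glo luminescence after 30 min at room temperature.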
For orientation: Quantitative high-throughput screening tests each substance at several concentrations.

For experiment [2], the target named is Peroxisome proliferator-activated receptor delta (Homo sapiens) (UniProt Q03181). The experiment can be described thus: qHTS assay to identify small molecule agonists of the peroxisome proliferator-activated receptor delta (PPARd) signaling pathway (AID 743212). The method in brief:
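Read-out: beta-lactamase FRET fluorescence after 2 h room-temperature incubation with LiveBLAzer B/G substrate. Cells were HEK293H carrying a UAS-bla reporter for PPARd, treated at 37 C with DMSO-dissolved compounds.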

Experiment [3] in a line: qHTS assay to identify small molecule antagonists of the peroxisome proliferator-activated receptor delta (PPARd) signaling pathway - cell viability counter screen (AID 743213; active = well fitted curve in the direction sought with a large enough effect in the repeat runs; an effect the other way counts as inactive or inconclusive; note: nearly all actives have a fitted effect of over 50% in size). The method in brief: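 Luminescence from CellTiter-Glo, added after the bla read and incubated 30 min at room temperature, gives viability of HEK293H PPARd-bla cells exposed to compounds for 17 h at 37 C with 300 nM L165041.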

The target in experiment [4] is Peroxisome proliferator-activated receptor delta (Homo sapiens) (UniProt Q03181). In words: qHTS assay to identify small molecule antagonists of the peroxisome proliferator-activated receptor delta (PPARd) signaling pathway (AID 743215; active = well fitted inhibition curve with a large enough effect in the signal ratio in the repeat runs, not every such curve was filed as active; the % refers to the signal ratio;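 note: cells stimulated with agonist L165041 at 300 nM final during compound exposure; series mostly up to about 62 µM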). The method in brief:
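HEK293H GeneBLAzer PPARd UAS-bla reporter cells; cpd + L165041 300 nM final, 17 h 37 C; LiveBLAzer B/G FRET substrate 2 h RT; fluorescence intensity read-out. Antagonist mode.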

Experiment [5] has as its target Bile acid receptor (Homo sapiens) (UniProt Q96RI1). In words: qHTS assay to identify small molecule antagonists of the farnesoid-X-receptor (FXR) signaling pathway (AID 743217; active = well fitted inhibition curve with a large enough effect in the signal ratio in the repeat runs, not every such curve was filed as active; the % refers to the signal ratio). The method in brief: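 Read-out: beta-lactamase FRET fluorescence (LiveBLAzer B/G substrate, 2 h, room temperature) in GeneBLAzer FXR-UAS-bla HEK 293T cells. Compounds were co-dosed with 50 uM chenodeoxycholic acid (final) and incubated 16 h at 37 °C.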

Experiment [6] is described as follows: qHTS assay to identify small molecule agonists of the farnesoid-X-receptor (FXR) signaling pathway - cell viability counter screen (AID 743218; active = well fitted curve in the direction sought with a large enough effect in the repeat runs; an effect the other way counts as inactive or inconclusive; note: nearly all actives have a fitted effect of over 45% in size). The essentials: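 Luminescence from CellTiter-Glo, read after 30 min at RT, reports viability of GeneBLAzer FXR-UAS-bla HEK 293T cells treated 16 h with compounds in the wells used for the beta-lactamase reporter.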

In experiment [7] the target is Bile acid receptor (Homo sapiens) (UniProt Q96RI1). The experiment can be described thus: qHTS assay to identify small molecule agonists of the farnesoid-X-receptor (FXR) signaling pathway (AID 743220; active = well fitted activation curve with a large enough effect in the signal ratio in the repeat runs, not every such curve was filed as active; the % refers to the signal ratio). The essentials: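 FXR-UAS-bla HEK 293T cells carrying a UAS-driven beta-lactamase reporter were plated for 5 h at 37C/5% CO2, then exposed to DMSO-dissolved Tox21 10K compounds for 16 h at 37C. A LiveBLAzer B/G FRET substrate was loaded for 2 h at room temperature before fluorescence reading.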
Sequence of Bile acid receptor (Homo sapiens) (Q96RI1 whole entry, looked up): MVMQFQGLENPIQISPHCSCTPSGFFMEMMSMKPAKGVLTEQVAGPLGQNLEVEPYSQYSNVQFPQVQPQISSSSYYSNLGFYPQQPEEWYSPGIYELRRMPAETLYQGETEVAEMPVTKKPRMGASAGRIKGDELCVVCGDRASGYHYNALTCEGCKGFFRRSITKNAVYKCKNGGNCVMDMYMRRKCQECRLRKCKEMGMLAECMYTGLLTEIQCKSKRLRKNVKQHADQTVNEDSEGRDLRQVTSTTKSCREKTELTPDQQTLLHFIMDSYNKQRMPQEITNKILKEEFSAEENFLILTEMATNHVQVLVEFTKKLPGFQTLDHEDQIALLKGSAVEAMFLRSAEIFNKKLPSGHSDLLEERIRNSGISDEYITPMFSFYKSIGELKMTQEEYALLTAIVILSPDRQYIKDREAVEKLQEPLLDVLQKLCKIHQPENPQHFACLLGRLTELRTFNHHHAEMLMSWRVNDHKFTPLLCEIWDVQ

Experiment [8] is described as follows: qHTS assay to identify small molecule antagonists of the farnesoid-X-receptor (FXR) signaling pathway - cell viability counter screen (AID 743221; active = well fitted cell-killing curve with a large enough effect in the repeat runs, not every such curve was filed as active; note: nearly all actives have a fitted effect of over 50% in size). The method in brief: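 FXR-UAS-bla HEK 293T cells were treated with test compounds plus chenodeoxycholic acid (50 uM final) for 16 h at 37 C. Cell viability in the same wells was then read as CellTiter-Glo luminescence after 30 min at room temperature.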

In experiment [9] the target is Vitamin D3 receptor (Homo sapiens) (UniProt P11473). The experiment can be described thus: qHTS assay to identify small molecule agonists of the vitamin D receptor (VDR) signaling pathway (AID 743222). The essentials: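 Beta-lactamase reporter readout (LiveBLAzer B/G FRET, 2 h RT) in VDR-bla cells after 16 h compound treatment at 37C, 5% CO2; cells pre-incubated 4 h before pin transfer of DMSO solutions.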
Sequence of Vitamin D3 receptor (Homo sapiens) (P11473 whole entry, looked up): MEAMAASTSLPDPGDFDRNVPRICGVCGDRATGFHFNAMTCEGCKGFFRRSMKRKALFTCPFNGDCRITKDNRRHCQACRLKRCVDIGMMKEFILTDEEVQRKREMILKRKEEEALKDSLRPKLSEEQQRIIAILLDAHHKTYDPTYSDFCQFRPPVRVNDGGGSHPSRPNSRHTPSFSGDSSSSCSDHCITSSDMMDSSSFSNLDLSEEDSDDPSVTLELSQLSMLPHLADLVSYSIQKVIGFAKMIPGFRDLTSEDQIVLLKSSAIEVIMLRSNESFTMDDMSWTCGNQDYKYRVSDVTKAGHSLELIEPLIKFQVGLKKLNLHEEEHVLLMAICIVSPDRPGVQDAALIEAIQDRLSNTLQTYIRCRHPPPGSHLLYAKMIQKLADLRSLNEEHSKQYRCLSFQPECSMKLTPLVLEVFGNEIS

The target is the same in experiment [10]. In words: qHTS assay to identify small molecule antagonists of the vitamin D receptor (VDR) signaling pathway (AID 743223; active = well fitted inhibition curve with a large enough effect in the signal ratio in the repeat runs, not every such curve was filed as active; the % refers to the signal ratio). The method in brief:
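VDR-bla cells were plated, incubated 4 h at 37C, then given compound and 1alpha,25-dihydroxyvitamin D3 (3 nM final). After 16 h at 37C, LiveBLAzer B/G FRET substrate was added for 2 h at room temperature and fluorescence read.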

A short description of experiment [11]: qHTS assay to identify small molecule agonists of the vitamin D receptor (VDR) signaling pathway - cell viability counter screen (AID 743224; active = well fitted curve in the direction sought with a large enough effect in the repeat runs; an effect the other way counts as inactive or inconclusive; note: series mostly up to about 63 µM; nearly all actives have a fitted effect of over 50% in size). The essentials:
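Cytotoxicity counter screen: VDR-bla cells, 16 h compound exposure at 37C, 5% CO2; CellTiter-Glo luminescence, 30 min RT, same wells as bla read.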

Experiment [12] in a line: qHTS assay to identify small molecule antagonists of the vitamin D receptor (VDR) signaling pathway - cell viability counter screen (AID 743225; active = well fitted curve in the direction sought with a large enough effect in the repeat runs; an effect the other way counts as inactive or inconclusive; note: nearly all actives have a fitted effect of over 50% in size). The essentials:
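VDR-bla HEK 293T cells, 4 h pre-incubation at 37C, then compound plus 1-alpha,25-dihydroxyvitamin D3 (3 nM final) for 16 h. After the beta-lactamase FRET read, CellTiter-Glo was added to the same wells; luminescence after 30 min at room temperature.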

A short description of experiment [13]: qHTS assay to identify small molecule agonists of the NFkB signaling pathway - cell viability counter screen (AID 1159515). Note: series mostly up to about 61 µM; nearly all actives have a fitted effect of over 55% in size. The essentials:
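ME-180 NFkB-bla cells, 2,000/well; overnight attach; compound 5 hr, 37 C/5% CO2; LiveBLAzer substrate 1.5 hr RT; then CellTiter-Glo in same wells, 30 min RT, luminescence read.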

The nature of experiment [14]: qHTS assay to identify small molecule agonists of the endoplasmic reticulum stress response signaling pathway (AID 1159516; active = well fitted activation curve with a large enough effect in the signal ratio in the repeat runs, not every such curve was filed as active; the % refers to the signal ratio). The method in brief: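 HeLa ESRE-bla reporter line; cpd 5 h, 37 C/5% CO2; LiveBLAzer B/G FRET substrate 2 h RT; ex 405, em 460/530 nm.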
The nature of experiment [15]: qHTS assay to identify small molecule agonists of the endoplasmic reticulum stress response signaling pathway - cell viability counter screen (AID 1159517). The method in brief: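 Steps: seed 1,500 ESRE-bla HeLa cells per well; incubate overnight at 37 C, 5% CO2; add compounds in DMSO for 5 hr; run FRET substrate 2 hr RT; add CellTiter-Glo, wait 30 min, read luminescence.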

Experiment [16] in a line: qHTS assay to identify small molecule antagonists of the retinoid-related orphan receptor gamma (ROR-gamma) signaling pathway - cell viability counter screen (AID 1159520; active = well fitted curve in the direction sought with a large enough effect in the repeat runs; an effect the other way counts as inactive or inconclusive; note: nearly all actives have a fitted effect of over 50% in size). The method in brief:
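Tet-on ROR gamma CHO cells were given compounds for 2 hr, then doxycycline hyclate at 1 uM final, and incubated 16 hr at 37 C. Viability was measured as ATP content by CellTiter-Glo luminescence.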

The target of experiment [17] is Nuclear receptor ROR-gamma (Homo sapiens) (UniProt P51449). The experiment can be described thus: qHTS assay to identify small molecule antagonists of the retinoid-related orphan receptor gamma (ROR-gamma) signaling pathway (AID 1159521; active = well fitted curve in the direction sought with a large enough effect in the repeat runs; an effect the other way counts as inactive or inconclusive). The essentials: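 Tet-on RORγ CHO cells carrying a ROR response element–luciferase reporter were pretreated with compounds for 2 h, then induced with 1 uM (final) doxycycline hyclate for 16 h at 37 C. Antagonism was read as decreased ONE-Glo luminescence.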

Experiment [18] can be described thus: qHTS assay to identify small molecule agonists of the AP-1 signaling pathway - cell viability counter screen (AID 1159525). Note: nearly all actives have a fitted effect of over 55% in size. The essentials:
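Same-well cytotoxicity counter screen of the Tox21 10K library in ME-180 cells. The readout is ATP-dependent luminescence after 5 h compound treatment. Data are normalised to DMSO and tetra n-octyl ammonium bromide controls.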

A short description of experiment [19]: qHTS assay to identify small molecule agonists of the AP-1 signaling pathway (AID 1159526).
For experiment [20], the target named is Retinoic acid receptor RXR-alpha (Homo sapiens) (UniProt P19793). The experiment can be described thus: qHTS assay to identify small molecule agonists of the RXR signaling pathway (AID 1159527). Note: nearly all actives have a fitted effect of over 35% in size. Note: potency is the fitted concentration of half-maximal effect. The essentials:
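GeneBLAzer RXR-alpha-UAS-bla HEK 293T cells in medium with 2% charcoal-stripped FBS, pre-incubated 5 hr at 37 C, then exposed to compounds 16 hr. Beta-lactamase reporter read by FRET substrate, 2 hr room temperature, 460/530 nm emission.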

Inconclusive results are not listed. The source made the active and inactive calls. Unless noted, calls come from the whole dose curve.

Sequence of Peroxisome proliferator-activated receptor delta (Homo sapiens) (Q03181 whole entry, looked up): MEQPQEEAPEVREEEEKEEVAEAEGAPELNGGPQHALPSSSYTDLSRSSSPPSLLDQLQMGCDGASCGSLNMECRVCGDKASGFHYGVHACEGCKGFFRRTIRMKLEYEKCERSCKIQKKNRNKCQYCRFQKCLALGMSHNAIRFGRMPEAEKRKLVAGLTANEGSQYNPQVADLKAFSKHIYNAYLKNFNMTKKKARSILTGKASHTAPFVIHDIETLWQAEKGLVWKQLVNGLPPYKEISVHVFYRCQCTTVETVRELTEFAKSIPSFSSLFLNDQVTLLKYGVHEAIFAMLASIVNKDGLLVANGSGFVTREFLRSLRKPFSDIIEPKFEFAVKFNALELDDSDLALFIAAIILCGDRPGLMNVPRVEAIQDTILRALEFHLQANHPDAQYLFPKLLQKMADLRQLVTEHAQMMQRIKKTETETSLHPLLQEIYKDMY
Sequence of Retinoic acid receptor RXR-alpha (Homo sapiens) (P19793 whole entry, looked up): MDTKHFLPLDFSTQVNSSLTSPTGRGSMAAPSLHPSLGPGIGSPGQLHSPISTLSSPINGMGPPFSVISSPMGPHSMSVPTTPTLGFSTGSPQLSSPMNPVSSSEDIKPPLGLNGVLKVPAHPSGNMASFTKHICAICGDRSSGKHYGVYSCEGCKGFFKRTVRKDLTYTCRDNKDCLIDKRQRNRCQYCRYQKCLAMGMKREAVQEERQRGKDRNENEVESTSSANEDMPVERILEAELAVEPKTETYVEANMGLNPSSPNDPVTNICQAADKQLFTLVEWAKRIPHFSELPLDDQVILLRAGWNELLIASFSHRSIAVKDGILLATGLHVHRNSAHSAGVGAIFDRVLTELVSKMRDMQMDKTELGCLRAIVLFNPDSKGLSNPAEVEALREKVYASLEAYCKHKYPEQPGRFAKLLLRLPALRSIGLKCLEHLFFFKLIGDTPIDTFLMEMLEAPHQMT

For `CC(O)CN1CCN(CC(=O)[O-])CCN(CC(=O)[O-])CCN(CC(=O)[O-])CC1.[Gd+3]` (configuration not stated), the Potency result in [1], in experiment [3], in [4], in experiment [5], in [6] and in experiment [8] was “inactive” throughout. Also, the Potency entry in experiment [10], in experiment [11], in [12], in [13], in [14] and in experiment [15] was “inactive” throughout. For the same molecule, the Potency entry in experiment [16], in experiment [17], in [18], in experiment [19] and in experiment [20] was “inactive” in each case. The result in [2], in experiment [7] and in [9] was inactive.

Turning to `O=CC=O`, the Potency entry in [1], in experiment [3], in [4], in experiment [6], in [8] and in [11] was “inactive” in each case. In addition, the Potency result in [12], in experiment [13], in [14], in [15], in [16] and in experiment [17] was “inactive” in each case. Further, the Potency result in [18], in experiment [19] and in experiment [20] was “inactive” each time. In addition, in experiment [2], the molecule was classed as inactive.

For `CCSCc1ccccc1OC(=O)NC`, the Potency entry in [1], in [5], in [6], in experiment [8], in [10] and in experiment [11] was “inactive” throughout. Moreover, the Potency entry in [12], in experiment [13], in experiment [14], in experiment [15], in experiment [16] and in experiment [17] was “inactive” each time. For the same molecule, the Potency entry in experiment [18], in [19] and in [20] was “inactive” in each case. For the same molecule, the call in experiment [2], in experiment [7] and in experiment [9] was inactive.

As to `O=S(=O)(c1ccccc1)c1ccccc1`, the Potency result in [1], in [5], in experiment [6], in [8], in experiment [11] and in experiment [13] was “inactive” in each case. Further, the Potency entry in experiment [14], in experiment [15], in experiment [16], in experiment [17], in experiment [18] and in [19] was “inactive” in each case. For the same molecule, in [20], the Potency entry is “inactive”. Besides, the molecule was called inactive in experiment [2] and in experiment [9].

Turning to `O=C1CC[C@@]2(O)[C@H]3Cc4ccc(O)c5c4[C@@]2(CCN3CC2CC2)[C@H]1O5`, the Potency entry in [1], in experiment [3], in experiment [5], in [6], in experiment [8] and in experiment [13] was “inactive” throughout. Moreover, the Potency entry in experiment [14], in experiment [15], in [16], in [17], in experiment [18] and in [19] was “inactive” each time. The Potency entry in [20] is “inactive”. The result in experiment [7] was inactive.

`O=C(O)C(F)(F)C(F)(F)C(F)(F)C(F)(F)C(F)(F)C(F)(F)C(F)(F)C(F)(F)F`: the Potency result in experiment [1], in experiment [3], in experiment [5], in [8], in experiment [10] and in [11] was “inactive” in each case. The Potency result in experiment [13], in experiment [14], in experiment [15], in experiment [16], in [17] and in experiment [18] was “inactive” each time. Moreover, in [19], the Potency entry is “inactive”. Besides, the outcome in experiment [7] and in experiment [9] was inactive. Moreover, the Potency in experiment [20] is 21.9 µM (active).

Regarding `O=[N+]([O-])O[C@H]1CO[C@H]2[C@@H]1OC[C@H]2O[N+](=O)[O-]`, the Potency result in experiment [1], in experiment [3], in experiment [4], in experiment [5], in [6] and in experiment [8] was “inactive” in each case. The Potency entry in experiment [10], in experiment [11], in [12], in experiment [13], in [14] and in experiment [15] was “inactive” in each case. Besides, the Potency result in experiment [16], in [17], in experiment [18], in [19] and in experiment [20] was “inactive” each time. Moreover, the molecule was classed as inactive in [2] and in experiment [9].

With `Cc1nc(N(C)C)nc(OC(=O)N(C)C)c1C`, the Potency result in experiment [1], in experiment [3], in [4], in experiment [5], in experiment [6] and in experiment [10] was “inactive” in each case. Besides, the Potency result in experiment [11], in experiment [12], in [13], in [14], in [15] and in experiment [16] was “inactive” in each case. Further, the Potency entry in experiment [17], in experiment [18], in experiment [19] and in [20] was “inactive” throughout. Also, the outcome in experiment [2], in experiment [7] and in experiment [9] was inactive.
